Screens deposited in PubChem by National Center for Advancing Translational Sciences (NCATS).
EPAC1 agonist: validation of human EPAC1 agonists. O95398. EPAC1 Rap1b BODIPY-GDP exchange, fluorescence. Potency, µM, for inactives: max response, positive = active, usual class: activators. 16,000 compounds, 1% hits. AID 1645883; also: nearly all actives have a fitted effect of over 70% in size
Target sequence (O95398 whole entry, looked up): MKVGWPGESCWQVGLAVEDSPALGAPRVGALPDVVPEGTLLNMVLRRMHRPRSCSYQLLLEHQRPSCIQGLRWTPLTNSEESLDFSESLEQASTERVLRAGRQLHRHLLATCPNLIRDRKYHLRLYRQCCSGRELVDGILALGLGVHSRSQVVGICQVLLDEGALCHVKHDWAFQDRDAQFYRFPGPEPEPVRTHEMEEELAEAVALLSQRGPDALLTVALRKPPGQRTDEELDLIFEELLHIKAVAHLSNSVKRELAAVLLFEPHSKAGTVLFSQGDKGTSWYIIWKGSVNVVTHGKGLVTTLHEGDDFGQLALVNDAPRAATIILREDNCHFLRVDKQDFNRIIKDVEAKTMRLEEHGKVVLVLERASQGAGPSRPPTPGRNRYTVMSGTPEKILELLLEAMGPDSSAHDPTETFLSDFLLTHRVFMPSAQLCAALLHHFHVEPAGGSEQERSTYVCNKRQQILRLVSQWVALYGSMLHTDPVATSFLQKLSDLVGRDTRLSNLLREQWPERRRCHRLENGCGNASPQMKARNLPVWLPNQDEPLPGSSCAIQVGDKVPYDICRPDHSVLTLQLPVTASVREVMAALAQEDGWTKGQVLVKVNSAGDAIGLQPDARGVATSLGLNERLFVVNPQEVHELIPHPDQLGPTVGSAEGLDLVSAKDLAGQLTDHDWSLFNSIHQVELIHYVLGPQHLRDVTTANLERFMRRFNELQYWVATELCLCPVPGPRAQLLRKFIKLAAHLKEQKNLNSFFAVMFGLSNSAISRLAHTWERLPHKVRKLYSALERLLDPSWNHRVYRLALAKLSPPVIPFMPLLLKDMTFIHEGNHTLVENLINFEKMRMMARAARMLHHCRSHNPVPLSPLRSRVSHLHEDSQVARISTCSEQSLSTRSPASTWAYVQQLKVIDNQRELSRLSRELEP
EPAC2 ant val: human EPAC2 antagonism, validation; Q8WZA2; EPAC2 Rap1B BODIPY-GDP exchange, fluorescence; Potency, µM (series often up to 112 µM), for inactives: at the top dose activity, negative = inhibition, most hits filed as inhibitors; 16,000 compounds, 1.7% hits;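 also: 100% = activation by cAMP agonist control; nearly all actives have a fitted effect of over 40% in size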
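Fluorescent exchange read-out: 100 nM EPAC2 with 250 nM RAP1B–BODIPY-GDP and 50 uM GDP; BODIPY-GDP release lowers fluorescence. Read at 480/540 nm every 5 min for 30 min at room temperature; normalized to 6.5 mM cAMP.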
* = called active by the depositor; i = inactive; ? = inconclusive; ! = not confirmed by another sample. A selection: hits, their analogues and other compounds. The true share with any hit is near 2.9%. Calls follow the shape of the dose curve; as a rule, active = well fitted curve in the direction sought with a large enough effect; inconclusive = small, poorly fitted or top-dose-only effect, or another doubt; inactive = no such curve, though single readings can be large; an effect the other way counts as inactive or inconclusive. Unless noted, % is scaled to controls: 0 for no effect and ±100 for the full control effect; potency is read from the fitted curve at half-maximal effect.

SMILES	EPAC1 agonist	EPAC2 ant val
NC1=NC2C(N=C(Br)N2[C@@H]2O[C@H]3COP(=O)(O)O[C@@H]3[C@@H]2O)C(=O)N1 (stereo not given in full)	17%	?
CO[C@@H]1[C@@H](OC)[C@H](C)[C@@](O)(CC(=O)O)O[C@H]1[C@H](C)[C@H]1O[C@@]2(CC[C@@](C)([C@H]3CC[C@@](C)([C@@H]4O[C@@H]([C@H]5O[C@](C)(O)[C@H](C)C[C@@H]5C)C[C@@H]4OC4C[C@H](OC)[C@@H](OC)[C@H](C)O4)O3)O2)C[C@H](O)[C@H]1C (stereo not given in full)	-53%	5%
Cc1cc(/C=C/c2ccnc3ccccc23)ccc1N(C)C	100µM*	150%
c1ccc(Nc2nc(-c3ccc4c(c3)OCO4)nc3ccccc23)cc1	100µM*	-26%
Cc1nc(NCc2c(C)nn(C)c2Cl)sc1-c1ccn(CC2COc3ccccc3O2)n1 (stereo not given)	6%	?
c1ccc2c(Cc3c[nH]c4ccccc34)c[nH]c2c1	100µM*	?
CC(C)=CCc1c(O)cc(O)c2c1O[C@H](c1ccccc1)CC2=O	?	50µM*
CN(C)c1ccc(-c2nc(N(C)Cc3ccco3)c3ccccc3n2)cc1	?	-16%
Cc1ccc(C)c(S(=O)(=O)NCc2nc(N3CCCC3)c3cc(Cl)ccc3n2)c1	18%	-27%
COCCn1c(=O)c(-c2ccccc2)nc2cnc(Nc3ccccc3)nc21	-14%	-15%
CCOC(=O)C1=C(C)NC(C)=C(C(=O)OC)[C@H]1c1cccc([N+](=O)[O-])c1	15%	18µM*
O=C1N[C@@H](Cc2c[nH]c3ccccc23)C(=O)N[C@H]1Cc1c[nH]c2ccccc12	4%	-1%
Cc1cc(C)c2nccc(/C=C/c3ccc(N(C)C)cc3)c2c1	100µM*	45%
Cc1nc2cnc(Oc3ccccc3)nc2n(Cc2cccs2)c1=O	25%	?
OCCCNCc1cc2ccc(F)cc2nc1N1CCN(c2cccc(Cl)c2)CC1	2%	-20%
COc1c(-c2ccccc2)oc2c(ccc3occc32)c1=O	?	4.5µM*
O=C(O)c1ccccc1[O-].O=C(O)c1ccccc1[O-].[Zn+2]	3%	4%
CN(C)c1ncc2nc(-c3ccc(F)cc3)c(=O)n(Cc3cccs3)c2n1	-12%	1%
CO/N=C(\C(=O)N[C@@H]1C(=O)N2C(C(=O)O)=C(CSc3nnnn3C)CS[C@H]12)c1csc(N)n1	-17%	25%
C1=Cc2ccccc2/C1=C/c1ccc(/C=C2\C=Cc3ccccc32)cc1	?	17%
COC(=O)C1=C(C)NC(C)=C(C(=O)OC(C)(C)CN(C)CCC(c2ccccc2)c2ccccc2)C1c1cccc([N+](=O)[O-])c1 (stereo not given)	?	-28%
Cc1cc(C(=O)NCc2nc(-c3cccc(NC(=O)c4cc(C)oc4C)c3)oc2C)nc(C)n1	4%	-16%
COCCOC(=O)C1=C(C)NC(C)=C(C(=O)OC(C)C)[C@@H]1c1cccc([N+](=O)[O-])c1	0%	50µM*
COc1ccc(C(=O)N2CCC[C@@]3(CCN(Cc4ccncc4)C3)C2)cc1	-51%	-4%
CC(C)c1c(O)ccc2c1CCC1[C@@](C)(CO)CCC[C@@]21C (stereo not given in full)	28%	-22%
SMILES	EPAC1 agonist	EPAC2 ant val
Cc1nc2sccn2c1CN1CCOc2ccc(CN3CCN(c4ccc(F)cc4)CC3)cc2C1	-3%	?
C=C1C(=O)O[C@H]2[C@H]1CC/C(C)=C\CC[C@@]1(C)O[C@@H]21	-13%	22%
CCCCN(CCC#N)c1ccc(/C=C/c2ccnc3ccccc23)cc1	100µM*	18%
COc1cc2c(cc1OC)-c1cc(=Nc3c(C)cc(C)cc3C)n(C)c(=O)n1CC2	?	14µM*!
CC[N+](CC)(CC)c1ccc(/C=C/c2ccnc3ccccc23)cc1	-58%	?
COc1ccc(-n2c(=O)c(-c3cccs3)nc3cnc(N4CCOCC4)nc32)cc1	?	-26%
COc1cc(-c2noc(C)c2-c2ccc3[nH]ccc3c2)cc(OC)c1OC	-73%	79µM*
